# Source: the supplement of paper PMC8728848
# The entries come from a sample that favours the strongest signals as a whole.
# B1: CBP21 (Serratia marcescens), O83009 (protein)
# chain: MNKTSRTLLSLGLLSAAMFGVSQQANAHGYVESPASRAYQCKLQLNTQCGSVQYEPQSVEGLKGFPQAGPADGHIASADKSTFFELDQQTPTRWNKLNLKTGPNSFTWKLTARHSTTSWRYFITKPNWDASQPLTRASFDLTPFCQFNDGGAIPAAQVTHQCNIPADRSGSHVILAVWDIADTANAFYQAIDVNLSK
# What was measured:
# Assay in all cases: glycan array binding signal (z-score within array); higher = stronger binding
# Conditions in all cases: glycan notation: IUPAC condensed, linker removed
# [1] = target: Fuc(a1-2)Gal(b1-3)GlcNAc(b1-2)Man(a1-3)[Fuc(a1-2)Gal(b1-3)GlcNAc(b1-2)Man(a1-6)]Man(b1-4)GlcNAc(b1-4)GlcNAc
# Outline: (§1)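 The binding signal is a Z-score computed within each array and averaged over linkers. Arrays of the same protein sequence at different concentrations or buffers were also averaged together. Data originate from 3228 arrays in the Consortium for Functional Glycomics database, kept only where the protein sequence was available.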
# [2] = target: Fuc(a1-2)Gal(b1-4)GlcNAc6S
# Outline: as §1
# [3] = target: Fuc(a1-2)Gal(b1-4)[Fuc(a1-3)]GlcNAc(b1-2)[Fuc(a1-2)Gal(b1-4)[Fuc(a1-3)]GlcNAc(b1-4)]Man(a1-3)[Fuc(a1-2)Gal(b1-4)[Fuc(a1-3)]GlcNAc(b1-2)Man(a1-6)]Man(b1-4)GlcNAc(b1-4)GlcNAc
# Outline: as §1
# [4] = target: Fuc(a1-2)Gal(b1-4)[Fuc(a1-3)]GlcNAc(b1-3)Gal(b1-4)[Fuc(a1-3)]GlcNAc(b1-3)Gal(b1-4)[Fuc(a1-3)]GlcNAc
# Outline: as §1
# [5] = target: Fuc(a1-2)Gal6S(b1-3)GlcNAc
# Outline: as §1
# [6] = target: Fuc(a1-2)[Gal(a1-3)]Gal(b1-4)GlcNAc(b1-3)[Fuc(a1-2)[Gal(a1-3)]Gal(b1-4)GlcNAc(b1-6)]GalNAc
# Outline: as §1
# [7] = target: Fuc(a1-2)[GalNAc(a1-3)]Gal(b1-4)Glc
# Outline: as §1
# [8] = target: Fuc(a1-2)[GalNAc(a1-3)]Gal(b1-4)GlcNAc(b1-2)Man(a1-3)[Fuc(a1-2)[GalNAc(a1-3)]Gal(b1-4)GlcNAc(b1-2)Man(a1-6)]Man(b1-4)GlcNAc(b1-4)[Fuc(a1-6)]GlcNAc
# Outline: as §1
# [9] = target: Fuc(a1-3)[Gal(b1-4)]GlcNAc(b1-2)Man(a1-3)[Fuc(a1-3)[Gal(b1-4)]GlcNAc(b1-2)Man(a1-6)]Man(b1-4)GlcNAc(b1-4)GlcNAc
# Outline: as §1
# [10] = target: Fuc(a1-3)[Gal(b1-4)]GlcNAc(b1-3)Gal(b1-4)[Fuc(a1-3)]GlcNAc(b1-3)Gal(b1-4)[Fuc(a1-3)]GlcNAc
# Outline: as §1
# [11] = target: Fuc(a1-3)[Gal(b1-4)]GlcNAc(b1-3)GalNAc
# Outline: as §1
# Gal(a1-3)Gal = target: Gal(a1-3)Gal
# Outline: as §1
# [12] = target: Gal(b1-3)GalNAc(a1-3)[Fuc(a1-2)]Gal(b1-4)Glc
# Outline: as §1
# Gal(b1-3)GlcNAc = target: Gal(b1-3)GlcNAc
# Outline: as §1
# [13] = target: Gal(b1-3)GlcNAc(a1-3)Gal(b1-4)GlcNAc
# Outline: as §1
# [14] = target: Gal(b1-3)GlcNAc(b1-3)Gal(b1-4)GlcNAc(b1-2)[Gal(b1-3)GlcNAc(b1-3)Gal(b1-4)GlcNAc(b1-6)]Man(a1-6)[Gal(b1-3)GlcNAc(b1-3)Gal(b1-4)GlcNAc(b1-2)Man(a1-3)]Man(b1-4)GlcNAc(b1-4)[Fuc(a1-6)]GlcNAc
# Outline: as §1
# [15] = target: Gal(b1-4)GlcNAc(b1-3)Gal(b1-4)GlcNAc(b1-3)Gal(b1-4)GlcNAc(b1-2)Man(a1-3)[Gal(b1-4)GlcNAc(b1-3)Gal(b1-4)GlcNAc(b1-3)Gal(b1-4)GlcNAc(b1-2)Man(a1-6)]Man(b1-4)GlcNAc(b1-4)[Fuc(a1-6)]GlcNAc
# Outline: as §1
# [16] = target: Gal(b1-4)GlcNAc(b1-3)Gal(b1-4)GlcNAc(b1-3)Gal(b1-4)GlcNAc(b1-3)Gal(b1-4)GlcNAc(b1-3)Gal(b1-4)GlcNAc(b1-2)[Gal(b1-4)GlcNAc(b1-3)Gal(b1-4)GlcNAc(b1-3)Gal(b1-4)GlcNAc(b1-3)Gal(b1-4)GlcNAc(b1-3)Gal(b1-4)GlcNAc(b1-6)]Man(a1-6)[Gal(b1-4)GlcNAc(b1-3)Gal(b1-4)GlcNAc(b1-3)Gal(b1-4)GlcNAc(b1-3)Gal(b1-4)GlcNAc(b1-3)Gal(b1-4)GlcNAc(b1-2)Man(a1-3)]Man(b1-4)GlcNAc(b1-4)[Fuc(a1-6)]GlcNAc
# Outline: as §1
# [17] = target: Gal(b1-4)GlcNAc(b1-3)Gal(b1-4)GlcNAc(b1-3)Gal(b1-4)GlcNAc(b1-3)Gal(b1-4)GlcNAc(b1-3)Gal(b1-4)GlcNAc(b1-3)Gal(b1-4)GlcNAc(b1-2)Man(a1-3)[Gal(b1-4)GlcNAc(b1-3)Gal(b1-4)GlcNAc(b1-3)Gal(b1-4)GlcNAc(b1-3)Gal(b1-4)GlcNAc(b1-3)Gal(b1-4)GlcNAc(b1-3)Gal(b1-4)GlcNAc(b1-2)Man(a1-6)]Man(b1-4)GlcNAc(b1-4)GlcNAc
# Outline: as §1
# [18] = target: Gal(b1-4)GlcNAc(b1-3)Gal(b1-4)[Fuc(a1-3)]GlcNAc(b1-3)Gal(b1-4)[Fuc(a1-3)]GlcNAc
# Outline: as §1
# Gal(b1-6)Gal = target: Gal(b1-6)Gal
# Outline: as §1
# Gal3S(b1-4)GlcNAc = target: Gal3S(b1-4)GlcNAc
# Outline: as §1
# Gal3S6S(b1-4)GlcNAc = target: Gal3S6S(b1-4)GlcNAc
# Outline: as §1
# Gal6S(b1-4)Glc = target: Gal6S(b1-4)Glc
# Outline: as §1
# GalNAc(b1-3)GalNAc = target: GalNAc(b1-3)GalNAc
# Outline: as §1
# GalNAc(b1-3)GlcNAc = target: GalNAc(b1-3)GlcNAc
# Outline: as §1
# GalNAc(b1-4)Gal(b1-4)Glc = target: GalNAc(b1-4)Gal(b1-4)Glc
# Outline: as §1
# GalNAc(b1-4)GlcNAc = target: GalNAc(b1-4)GlcNAc
# Outline: as §1
# GalNAc(b1-4)GlcNAc6S = target: GalNAc(b1-4)GlcNAc6S
# Outline: as §1
# [19] = target: GlcA3S(b1-3)Gal(b1-4)GlcNAc(b1-2)Man
# Outline: as §1
binder,measurement,setting,value
B1,glycan array binding signal (z-score),[1],4.3
same,glycan array binding signal (z-score),[2],-1.02
same,glycan array binding signal (z-score),[3],3.02
same,glycan array binding signal (z-score),[4],2.95
same,glycan array binding signal (z-score),[5],-0.19
same,glycan array binding signal (z-score),[6],2.99
same,glycan array binding signal (z-score),[7],-0.513
same,glycan array binding signal (z-score),[8],-0.038
same,glycan array binding signal (z-score),[9],-0.009
same,glycan array binding signal (z-score),[10],-1.15
same,glycan array binding signal (z-score),[11],0.402
same,glycan array binding signal (z-score),Gal(a1-3)Gal,-0.172
same,glycan array binding signal (z-score),[12],-0.45
same,glycan array binding signal (z-score),Gal(b1-3)GlcNAc,-0.226
same,glycan array binding signal (z-score),[13],0.425
same,glycan array binding signal (z-score),[14],3.27
same,glycan array binding signal (z-score),[15],2.68
same,glycan array binding signal (z-score),[16],2.67
same,glycan array binding signal (z-score),[17],1.21
same,glycan array binding signal (z-score),[18],-0.565
same,glycan array binding signal (z-score),Gal(b1-6)Gal,-0.589
same,glycan array binding signal (z-score),Gal3S(b1-4)GlcNAc,1.21
same,glycan array binding signal (z-score),Gal3S6S(b1-4)GlcNAc,0.23
same,glycan array binding signal (z-score),Gal6S(b1-4)Glc,-0.3
same,glycan array binding signal (z-score),GalNAc(b1-3)GalNAc,-0.453
same,glycan array binding signal (z-score),GalNAc(b1-3)GlcNAc,-0.162
same,glycan array binding signal (z-score),GalNAc(b1-4)Gal(b1-4)Glc,1.03
same,glycan array binding signal (z-score),GalNAc(b1-4)GlcNAc,0.482
same,glycan array binding signal (z-score),GalNAc(b1-4)GlcNAc6S,0.16
same,glycan array binding signal (z-score),[19],-1.64
